# Laboratory results published in PubChem BioAssay (EPA / NIEHS).
# Results filed as inconclusive are left out. More than one record can exist for a structure, and the calls need not agree. Active and inactive are the calls of the source. How the source made its calls: active means hit-call score of the fitted dose curve at least 0.9, where 1 is the maximum; inconclusive means response in the unintended direction; inactive means score below 0.9.
# Assay: CCTE_Mundy_HCI_iCellGluta_NOG_NeuronCount: CCTE's Neurite Outgrowth Assay in iCellGluta cells for Neuron Count, Mundy Lab (AID 2284340);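 further: cells fixed about 48 h after compound addition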
# Description: CCTE_Mundy_HCI_iCellGluta_NOG is a multiplexed, cell-based-readout assay that uses iCell GlutaNeurons from FUJIFILM Cellular Dynamics, Inc. (FCDI), human glutamatergic enriched neurons derived from induced pluripotent stem (iPS) cells, with measurements taken at 50.33 hours after chemical dosing in a microplate: 96-well plate.CCTE_Mundy_HCI_iCellGluta_NOG_NeuronCount is one of four components of the CCTE_Mundy_HCI_iCellGluta_NOG assay. It measures cell viability related to number of neurons using High Content Imaging of fluorescently labelled markers.Data from the assay component CCTE_Mundy_HCI_iCellGluta_NOG_NeuronCount was analyzed at the endpoint CCTE_Mundy_HCI_iCellGluta_NOG_NeuronCount in the positive analysis fitting direction relative to DMSO as the negative control and baseline of activity. Using a type of viability reporter, loss-of-signal activity can be used to understand developmental effects.
# Exposure starts 2 hours post-plating by adding 10 ul of the working solution to 90 ul of media in the wells for a 1/10 dilution. Forty-eight hours after chemical treatment cells are fixed by direct addition of 100 ul of warm (37C) Dulbecco's phosphate buffered saline (DPBS) fixative solution containing 8% paraformaldehyde, 8% sucrose, and 0.1% of 3 mg/ml Hoechst 33342 into each well. Primary antibodies are prepared by dilution in Immunocytochemical Staining Buffer (ISB), 10X Dulbecco's PBS, 0.1% Saponin, 5% Bovine Serum Albumin, 0.5% NaN3 (Sodium Azide) and betaIII-tubulin (rabbit anti-betaIII-tubulin, 1:800) followed by Alexa Fluor-488 secondary (1:500) to label neuronal cell bodies and neurites. A Cellomics ArrayScan VTi HCS Reader is used for automated image acquisition and analysis of neurite outgrowth.
Compound,outcome,AC50
COP(=O)(OC)OC=C(Cl)Cl,inactive,
CC1(C)C(C=C(Cl)Cl)C1C(=O)OC(C#N)c1ccc(F)c(Oc2ccccc2)c1 (stereo not drawn),inactive,49.9 µM (active)
O=C(O)C(F)(F)C(F)(F)C(F)(F)C(F)(F)C(F)(F)C(F)(F)C(F)(F)F,inactive,
COP(=S)(OC)Oc1ccc([N+](=O)[O-])cc1,inactive,
CCC(C)(C)C(=O)OC1=C(c2ccc(Cl)cc2Cl)C(=O)OC12CCCCC2,inactive,
O=[N+]([O-])/N=C1\NCCN1Cc1ccc(Cl)nc1,inactive,
O=S1OCC2C(CO1)C1(Cl)C(Cl)=C(Cl)C2(Cl)C1(Cl)Cl (stereo not drawn),,13.8 µM (active)
CC1(c2ccc(Oc3ccccc3)cc2)OC(=O)N(Nc2ccccc2)C1=O (stereo not drawn),,50 µM (active)
CC[C@H](C)[C@H]1O[C@]2(C=C[C@@H]1C)C[C@@H]1C[C@@H](C/C=C(\C)[C@@H](O[C@H]3C[C@H](OC)[C@@H](O[C@H]4C[C@H](OC)[C@@H](O)[C@H](C)O4)[C@H](C)O3)[C@@H](C)/C=C/C=C3\CO[C@@H]4[C@H](O)C(C)=C[C@@H](C(=O)O1)[C@]34O)O2 (tested in a mixture with another compound),,3.77 µM (active)
CC(C)N(C(=O)COc1nnc(C(F)(F)F)s1)c1ccc(F)cc1,inactive,
CNC(=O)CSP(=S)(OC)OC,inactive,
O=S(=O)(O)C(F)(F)C(F)(F)C(F)(F)C(F)(F)C(F)(F)C(F)(F)C(F)(F)C(F)(F)F,inactive,
